Among all 39,000 compounds or so, about 1,500 (3.8%) were called active. The full list was thinned out, with actives kept by preference.

The experiment has as its system HSkMC (human skeletal muscle cells). Description: cytotoxicity call (relative viability < 0.9). The note with it: 10 µM.
As for `C[C@@H]1CN([C@@H](C)CO)C(=O)c2cc(NC(=O)Nc3ccc4c(c3)OCO4)ccc2O[C@@H](C)CCCCO[C@H]1CN(C)C(=O)c1ccccc1`, the cytotoxicity call was “inactive”.
Then `COc1ccc(CN(C)C[C@@H]2OCCCC[C@H](C)Oc3ccc(NC(=O)Nc4cccc5ccccc45)cc3C(=O)N([C@@H](C)CO)C[C@H]2C)cc1`, with “active”; and `Cc1noc(C)c1NC(=O)Nc1cccc2c1O[C@@H](CN(C)Cc1ccc(Oc3ccccc3)cc1)[C@@H](C)CN([C@@H](C)CO)C2=O`, with “inactive”; and `Cc1ccc(S(=O)(=O)Nc2ccc3c(c2)C(=O)N([C@H](C)CO)C[C@H](C)[C@@H](CN(C)C(=O)Nc2ccc(F)cc2)OCCCC[C@H](C)O3)cc1`, with “inactive”.
On to `C[C@H](CCC(=O)NCC(=O)NCCS(=O)(=O)O)[C@H]1CC[C@H]2[C@@H]3[C@H](O)C[C@@H]4C[C@H](O)CC[C@]4(C)[C@H]3C[C@H](O)[C@]12C`, for which the cytotoxicity call is “inactive”.
`C[C@H](CO)N1C[C@H](C)[C@H](CN(C)Cc2ccc(C(F)(F)F)cc2)OCCCC[C@H](C)Oc2ccc(NC(=O)Nc3ccc(C(F)(F)F)cc3)cc2C1=O`: the cytotoxicity call is “inactive”.
For `COCC(=O)N1C[C@@H](C)[C@H](OC)CN(C)C(=O)c2ccc(NC(=O)c3ccc(OC)cc3)cc2OC[C@H]1C`, the cytotoxicity call is “inactive”.
For the compound `C[C@H]1CN([C@@H](C)CO)S(=O)(=O)c2ccc(-c3cncnc3)cc2O[C@@H]1CN(C)C(=O)C1CCCCC1`, the cytotoxicity call is “inactive”.
Turning to `C[C@@H]1CN([C@@H](C)CO)S(=O)(=O)c2ccc(C#CC3(O)CCCC3)cc2O[C@@H]1CN(C)C(=O)Cc1cccnc1`, the cytotoxicity call is “inactive”.
The result for `C[C@@H]1CN([C@@H](C)CO)C(=O)c2cc(NC(=O)Nc3cccc4ccccc34)ccc2O[C@@H]1CN(C)Cc1ccc(-c2ccccc2)cc1` reads “active”; that for `O=C(O)CNC(=O)[C@H]1COc2ccccc2O1`, “inactive”; that for `C[C@@H]1CCCCO[C@H](CN(C)C(=O)Nc2cccc3ccccc23)[C@H](C)CN([C@@H](C)CO)C(=O)c2cc(NC(=O)C3CCCCC3)ccc2O1`, “inactive”.
On to `C[C@@H](O)C#Cc1ccc2c(c1)O[C@@H](CN(C)C(=O)C1CCCCC1)[C@@H](C)CN([C@@H](C)CO)S2(=O)=O`, for which the cytotoxicity call was “inactive”.
For `C[C@@H]1CN([C@@H](C)CO)C(=O)c2c(c3ccccc3n2C)-c2ccccc2CO[C@H]1CN(C)Cc1cccc(C(F)(F)F)c1`, the cytotoxicity call is “inactive”.
In the case of `COc1ccc(NC(=O)Nc2cccc3c2O[C@@H](CN(C)S(=O)(=O)c2cn(C)cn2)[C@@H](C)CN([C@@H](C)CO)C3=O)cc1`, the cytotoxicity call is “inactive”.
In the case of `Cc1cccc(S(=O)(=O)N2C[C@@H](O)COC[C@@H]3O[C@H](CC(=O)NCCCN4CCOCC4)CC[C@H]32)c1`, the cytotoxicity call was “inactive”.
Take `CC(=O)Nc1ncc([N+](=O)[O-])s1`: the cytotoxicity call is “inactive”.
The result for `C[C@@H]1CCCCO[C@H](CN(C)C(=O)Nc2ccc(F)cc2)[C@@H](C)CN([C@H](C)CO)C(=O)c2cc(NC(=O)Nc3cccc4ccccc34)ccc2O1` reads “inactive”; that for `O=C(Nc1ccc(Cl)cc1)Nc1ccc(Cl)c(Cl)c1`, “active”; that for `Cc1noc(C)c1S(=O)(=O)N(C)C[C@H]1Oc2ccc(NS(=O)(=O)c3cccs3)cc2CC(=O)N([C@H](C)CO)C[C@H]1C`, “inactive”.
The result for `COCC#Cc1ccc([C@H]2[C@@H](CO)N3C(=O)CN(C(=O)c4cccnc4)C[C@@H]23)cc1` reads “inactive”.
Regarding `C[C@H]1CN([C@@H](C)CO)C(=O)Cc2cc(NS(C)(=O)=O)ccc2O[C@@H]1CN(C)Cc1ccc2c(c1)OCO2`, the cytotoxicity call was “inactive”.
Regarding `C[C@H](CO)N1C[C@H](C)[C@H](CN(C)S(C)(=O)=O)Oc2ccc(NC(=O)Nc3ccc(F)cc3)cc2CC1=O`, the cytotoxicity call was “inactive”.
Turning to `C[C@H](CO)N1C[C@H](C)[C@@H](CN(C)Cc2ccc(Oc3ccccc3)cc2)Oc2c(NC(=O)Nc3cccc4ccccc34)cccc2C1=O`, the cytotoxicity call was “active”.
`C[C@@H]1CN([C@@H](C)CO)C(=O)c2cc(NC(=O)Nc3ccc(C(F)(F)F)cc3)ccc2O[C@@H](C)CCCCO[C@H]1CN(C)Cc1ccc(Cl)c(Cl)c1`: the cytotoxicity call is “inactive”.
On to `Cc1ccc(S(=O)(=O)Nc2ccc3c(c2)CC(=O)N([C@H](C)CO)C[C@@H](C)[C@H](CN(C)Cc2ccc(Oc4ccccc4)cc2)O3)cc1`, for which the cytotoxicity call is “active”.
Then `Cc1ccc(S(=O)(=O)N(C)C[C@@H]2Oc3ccc(NC(=O)CCCN(C)C)cc3CC(=O)N([C@@H](C)CO)C[C@H]2C)cc1`, with “inactive”; and `C[C@@H]1CN([C@@H](C)CO)C(=O)c2cc(NS(C)(=O)=O)ccc2O[C@@H]1CN(C)Cc1ccc(C(F)(F)F)cc1`, with “inactive”.
Then `C[C@H]1CN([C@@H](C)CO)C(=O)c2cccc(NC(=O)c3cnccn3)c2O[C@@H]1CN(C)S(=O)(=O)c1cccs1`, with “inactive”.
In the case of `CCc1ccc(NC(=S)Nc2ccccc2C(C)C)cc1`, the cytotoxicity call was “inactive”.
For the compound `Nc1ccc(NC(=O)CCN2CCOCC2)cc1`, the cytotoxicity call is “inactive”.
On to `CC(C)NC(=O)N(C)C[C@H]1Oc2c(NS(=O)(=O)c3ccc(Cl)cc3)cccc2C(=O)N([C@@H](C)CO)C[C@@H]1C`, for which the cytotoxicity call is “inactive”.
With `C=CCC[C@H](Cc1ccc(F)cc1)C(=O)OC[C@@H](Cc1c[nH]c2ccccc12)NC(=O)[C@@H](CC=C)CC(=O)N(CCO)Cc1ccccc1`, the cytotoxicity call is “inactive”.
For `C[C@@H]1CN([C@H](C)CO)C(=O)c2cc(-c3ccc(C(=O)N(C)C)cc3)cnc2O[C@H]1CN(C)C(=O)c1ccncc1`, the cytotoxicity call was “inactive”.
Take `Nc1ccc(/C=C/C(=O)NCc2cc3cc(-c4ccc(C(=O)N5CCC(F)(F)CC5)cc4)cc(-c4ccc(F)cc4)c3o2)cn1`: the cytotoxicity call is “active”.
Then `C[C@@H]1CCCCO[C@H](CN(C)C(=O)Nc2ccccc2)[C@H](C)CN([C@@H](C)CO)C(=O)c2cc(NS(=O)(=O)c3ccccc3)ccc2O1`, with “inactive”; and `C[C@H]1CN([C@@H](C)CO)C(=O)c2cccc(NC(=O)Nc3ccc(C(F)(F)F)cc3)c2O[C@@H]1CN(C)C(=O)Nc1ccc(F)cc1`, with “inactive”.
Then `CC(C)(C)[S@](=O)N1Cc2cc(C(=O)NCc3ccncc3)nc(-c3cccc(-c4cccc(C#N)c4)c3)c2[C@@H]1CCO`, with “inactive”.
As to `NC1CCN(c2cccc(Cl)n2)CC1`, the cytotoxicity call was “inactive”.
For the compound `COc1ccc(NC(=O)N(C)C[C@@H]2Oc3ccc(NC(=O)CCCN(C)C)cc3CC(=O)N([C@H](C)CO)C[C@H]2C)cc1`, the cytotoxicity call was “inactive”.
As to `Cc1noc(C)c1S(=O)(=O)Nc1ccc2c(c1)C(=O)N([C@H](C)CO)C[C@H](C)[C@@H](CN(C)C(=O)NC(C)C)O2`, the cytotoxicity call is “inactive”.
The result for `CC(C)CC#Cc1ccc2c(c1)O[C@@H](CN(C)C(=O)c1cnccn1)[C@@H](C)CN([C@@H](C)CO)S2(=O)=O` reads “inactive”; that for `O=C(C[C@@H]1C[C@H]2c3cc(NC(=O)c4ccc5c(c4)OCO5)ccc3O[C@H]2[C@H](CO)O1)NCc1ccc(Oc2ccccc2)cc1`, “inactive”.
Then `C[C@@H]1CN([C@@H](C)CO)C(=O)c2cccc(NC(=O)c3ccc(-c4nccs4)cc3)c2O[C@@H]1CN(C)Cc1ccc(C(F)(F)F)cc1`, with “inactive”.
Then `C[C@H](CO)N1C[C@H](C)[C@@H](CN(C)C(=O)c2ccc3c(c2)OCO3)Oc2ncc(C#CCN(C)C)cc2C1=O`, with “inactive”; and `C[C@H](CO)N1C[C@H](C)[C@@H](CN(C)S(=O)(=O)c2cn(C)cn2)OCc2ccccc2-c2ccccc2C1=O`, with “inactive”; and `CCS(=O)(=O)N(C)C[C@@H]1OCc2ccccc2-c2c(n(C)c3ccccc23)C(=O)N([C@@H](C)CO)C[C@@H]1C`, with “inactive”.
Consider `CC(C)NC(=O)N(C)C[C@@H]1Oc2ccc(NS(=O)(=O)c3ccccc3)cc2C(=O)N([C@H](C)CO)C[C@@H]1C`, for which the cytotoxicity call was “inactive”.
`Cc1ccc(S(=O)(=O)N(C)C[C@H]2OCCCC[C@@H](C)Oc3ccc(NC(=O)Nc4ccc(F)cc4)cc3C(=O)N([C@@H](C)CO)C[C@H]2C)cc1`: the cytotoxicity call was “inactive”.
The result for `COc1ccc(NC(=O)N(C)C[C@H]2OCCCC[C@H](C)Oc3ccc(NC(=O)c4ccccc4)cc3C(=O)N([C@H](C)CO)C[C@H]2C)cc1` reads “inactive”; that for `C[C@@H]1CN([C@H](C)CO)C(=O)c2cc(NC(=O)Nc3cccc4ccccc34)ccc2O[C@@H]1CN(C)C(=O)Nc1cccc2ccccc12`, “active”.
Then `C[C@H](CO)N1C[C@H](C)[C@H](CN(C)Cc2ccc(C(F)(F)F)cc2)Oc2ccc(NC(=O)Cn3cnnn3)cc2CC1=O`, with “inactive”.
On to `CN(C)CC(=O)N1[C@@H]2c3cccc(=O)n3C[C@H]1[C@H](CO)[C@H]2C(=O)NCc1ccccc1`, for which the cytotoxicity call was “inactive”.
In the case of `Cc1ccc(S(=O)(=O)Nc2ccc3c(c2)C(=O)N([C@@H](C)CO)C[C@@H](C)[C@H](CN(C)Cc2ccc(Cl)c(Cl)c2)O3)cc1`, the cytotoxicity call was “inactive”.
In the case of `C[C@@H]1CN([C@H](C)CO)C(=O)Cc2cc(NS(=O)(=O)c3ccccc3)ccc2O[C@@H]1CN(C)Cc1ccc(Oc2ccccc2)cc1`, the cytotoxicity call was “active”.
The result for `CC[C@@H](C)NCCCCOc1ccc(Cl)cc1C(C)(C)C` reads “active”; that for `C[C@H]1CN([C@@H](C)CO)C(=O)CCCn2nncc2CO[C@H]1CN(C)S(=O)(=O)c1ccc(Cl)cc1`, “inactive”; that for `CCCNC(=O)N(C)C[C@@H]1Oc2cc(C#Cc3cccc(F)c3)ccc2S(=O)(=O)N([C@H](C)CO)C[C@@H]1C`, “inactive”.
Turning to `C[C@H](CO)N1C[C@H](C)[C@H](CN(C)CC2CCCCC2)Oc2ccc(NC(=O)Nc3cccc4ccccc34)cc2CC1=O`, the cytotoxicity call was “inactive”.
For `C[C@@H]1CCCCO[C@H](CN(C)C(=O)Nc2ccc(C(F)(F)F)cc2)[C@H](C)CN([C@@H](C)CO)C(=O)c2cc(NS(=O)(=O)c3ccc(Cl)cc3)ccc2O1`, the cytotoxicity call is “inactive”.
Take `CC1(C(=O)O)CCC2(C)CCC3(C)C(=CC(=O)C4C5(C)CCC(O)C(C)(C)C5CCC43C)C2C1` (stereo unspecified): the cytotoxicity call is “inactive”.
On to `Cn1c(Nc2ccc(C(F)(F)F)cc2)nc2cc(Oc3ccnc(-c4ncc(C(F)(F)F)[nH]4)c3)ccc21`, for which the cytotoxicity call is “active”.
Consider `C[C@H]1CCCCO[C@H](CN(C)Cc2ccc(Cl)c(Cl)c2)[C@@H](C)CN([C@@H](C)CO)C(=O)c2cc(NC(=O)Nc3ccc(F)cc3)ccc2O1`, for which the cytotoxicity call was “inactive”.
Consider `C[C@H]1CN([C@@H](C)CO)C(=O)Cc2cc(NS(=O)(=O)c3cccs3)ccc2O[C@H]1CN(C)Cc1ccc(Cl)c(Cl)c1`, for which the cytotoxicity call is “active”.
The result for `C[C@@H]1CN([C@H](C)CO)C(=O)c2cccc(NS(=O)(=O)c3ccc(Cl)cc3)c2O[C@@H]1CN(C)C(=O)Nc1ccc(C(F)(F)F)cc1` reads “active”; that for `C[C@H](CO)N1C[C@H](C)[C@@H](CN(C)S(=O)(=O)c2ccc(Cl)cc2)Oc2ccc(NC(=O)Nc3ccc(C(F)(F)F)cc3)cc2CC1=O`, “inactive”.
